Our source for the growth values is PubChem BioAssay (NCI).

Holding throughout (assay): NCI-60 one-dose screen, 48 h (100 = growth as untreated, 0 = no growth, -100 = all killed)
Conditions in all cases: 10 µM unless noted

Assay [1] has as its system EKVX NSCLC.
Assay [2] relates to SN12C renal.
In assay [3] the test system is UO-31 renal.
Assay [4] deals with CAKI-1 renal.
In assay [5] the test system is A498 renal.
Assay [6] deals with MOLT-4 leukemia.
Assay [7] concerns SR leukemia.
Assay [8] concerns RPMI-8226 leukemia.
The test system of assay [9] is OVCAR-8 ovarian.
Assay [10] has as its system OVCAR-5 ovarian.
Assay [11] deals with OVCAR-4 ovarian.
Assay [12] has as its system IGROV1 ovarian.
The subject of assay [13] is OVCAR-3 ovarian.
Assay [14] has as its system HS 578T breast.
Assay [15] has as its system NCI/ADR-RES ovarian.
Assay [16] deals with T-47D breast.
In assay [17] the test system is ACHN renal.
Assay [18] relates to CCRF-CEM leukemia.
The subject of assay [19] is SK-OV-3 ovarian.

About 83,000 compounds went through this panel and 20% of them were active in at least one assay; those are over-represented in the sample as a whole.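 Single-concentration screen, 48 h exposure, 96-well plates. Endpoint: percent growth. Below 10 = active.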 Values without a mark were called inactive. The source made the active and inactive calls.

`Clc1ccc2c(OCCCN3CCOCC3)c3oc4ccccc4c3nc2c1`: the growth in assay [1] is 34.6%; in assay [2], 30.4%; in assay [3] it was 22.2%; in assay [4], 19.7%; in assay [5] it was 13.6%; in assay [6], 11.7%. In addition, the growth in [7] was 11.9%; in assay [8], 29%; in [9] it was 31.2%; in [10] it was 35.1%; in assay [11], 59%; in assay [12], 19.7%. Further, the growth in assay [13] was 69.5%; in assay [14] it was 38.4%; in [15] it was 36.3%; in assay [16], 40.8%.

Turning to `CC(=O)Oc1ccccc1C(=O)Nc1ccc(C(=O)/C=C/c2ccncc2)cc1`, the growth was 71.7% in assay [1]; 33.5% in [2]; 44.4% in [3]; 0.759% (active) in [17]; 100% in [5]; 10.2% in assay [18]. Also, the growth in assay [6] is 23.1%; in [7], -15.2% (active); in [8], -25.8% (active); in [9], 82.4%; in assay [10], 64.4%; in assay [11], 87.5%. For the same compound, the growth is 111% in [19]; 10.3% in [12]; 33.2% in assay [13]; 69.5% in assay [14]; 91.8% in assay [15]; 53.4% in assay [16].

Regarding `O=C(CCCN1C(=O)/C(=C/c2ccccc2F)SC1=S)N1CCOCC1`, the growth in [1] was 89.5%; in [2] it was 87.6%; in assay [3] it was 72.2%; in assay [4], 89.2%; in assay [5], 82.8%; in [18], 71.6%. Besides, the growth was 91.3% in [6]; 68% in assay [7]; 75.1% in assay [8]; 99% in assay [9]; 94.5% in assay [10]; 88.4% in [11]. The growth in assay [19] is 114%; in [12] it was 84.4%; in assay [13] it was 112%; in assay [14], 99.4%; in assay [15], 104%; in assay [16], 45.6%.

Turning to `COc1cccc(COc2ccc(/C=C3/C(=O)Nc4cc(Cl)ccc43)cc2)c1`, the growth in assay [1] was 87.6%; in assay [2] it was 91.1%; in [3] it was 75.4%; in [17], 96.9%; in assay [4], 90.6%; in assay [5], 93%. Further, the growth in assay [18] was 82.6%; in assay [6] it was -25.9% (active); in assay [8], 78%; in assay [9], 90.8%; in assay [10], 96.1%; in assay [11] it was 96.6%. The growth is 100% in assay [19]; 87.6% in assay [12]; 105% in assay [13]; 91% in assay [14]; 80.6% in assay [16].

For the compound `c1ccc2c(NCCCN3CCOCC3)c3oc4ccccc4c3nc2c1`, the growth was -19.6% (active) in assay [1]; 3.3% (active) in assay [2]; -79.6% (active) in assay [3]; -27% (active) in assay [4]; -86.9% (active) in assay [5]; 12% in [18]. Also, the growth in assay [6] was -4.43% (active); in assay [7], -12.1% (active); in assay [8] it was -14.4% (active); in assay [9], -71.7% (active); in assay [10], 1.26% (active); in [11], 7.86% (active). The growth was -9.67% (active) in [19]; -16.7% (active) in [12]; -19.6% (active) in assay [13]; 5.28% (active) in [14]; 21.1% in [16].

Turning to `N#Cc1nc(-c2ccccc2)oc1S(=O)(=O)N1CCCCC1`, the growth in [1] is 76.1%; in [2], 62.5%; in assay [3], -82.2% (active); in assay [17] it was -93.4% (active); in assay [4], 17.4%; in assay [5] it was 89.9%. Further, the growth in assay [18] was 4.27% (active); in assay [6], 0.441% (active); in [8], 64.6%; in assay [9] it was 89.9%; in assay [10], 102%; in assay [11] it was 101%. For the same compound, the growth in assay [19] was 132%; in assay [12], 19.9%; in assay [13], -54.2% (active); in assay [14], 106%; in [15] it was 99.3%; in assay [16] it was 49.9%.

Regarding `CCOC(=O)c1c(Nc2ccccc2)nn2c(-c3ccco3)c(C#N)cnc12`, the growth is 75.7% in [1]; 92.9% in [2]; 71% in assay [3]; 56.5% in [17]; 90.1% in assay [4]; 45.1% in assay [5]. For the same compound, the growth in assay [18] is 82.4%; in assay [6], 92.2%; in [8], 79.3%; in [9], 82.1%; in [10], 109%; in assay [11], 86.6%. The growth in [19] is 109%; in assay [12], 100%; in [13] it was 131%; in [14] it was 72%; in assay [15] it was 80%; in assay [16], 87.8%.

With `CCOC(=O)c1c(Nc2ccccc2)nn2c(N)c(C#N)c(-c3ccc(OC)cc3)nc12`, the growth in assay [1] was 69.2%; in assay [2] it was 86.6%; in assay [3] it was 76.7%; in assay [17], 38.5%; in assay [5], 75.5%; in [18] it was 89.3%. Further, the growth is 94.7% in assay [6]; 88.7% in [8]; 66.1% in assay [9]; 101% in assay [10]; 35.9% in assay [11]; 55.9% in [19]. The growth was 85.5% in assay [12]; 101% in assay [13]; 19.4% in assay [14]; 73.3% in [15]; 61.3% in assay [16].
